# Results from ChEMBL document CHEMBL4513216, “Probing the Open Global Health Chemical Diversity Library for Multistage-Active Starting Points for Next-Generation Antimalarials” (ACS Infect Dis, 2020).
# Out of some 69,000 compounds screened, about 8,600 (12%) showed an effect of 50% or more. The sample holds strong results, similar compounds and a random draw of the others, so the mix is not that of the screen.
# Test system: Plasmodium berghei
# Assay: Screen against P. berghei liver stage (PbLuc), transformed with Luciferase, at 10uM
# Type: functional, HepG2
# Settings: tested at 10 uM
row,Structure (SMILES),INHIBITION
1,CCOc1ccccc1OC1CCN(C(=O)c2cnns2)CC1,44.1%
2,CN(C)[C@@H]1CCN(c2ncc(F)cn2)[C@H]1Cc1ccccc1,-101%
3,O=C(c1c2c(NCC3CC3)ncnc2n2ccccc12)N1CCCC1,26.5%
4,COc1ccccc1C(=O)NC(C)CC(=O)O (configuration not stated),51.3%
5,CCc1nccn1C1CCCN(C(=O)c2ccc(N(C)C)nn2)C1 (configuration not stated),45.65%
6,O=C(c1cnccn1)N1CCC(Cc2cnc3[nH]ccc3c2)CC1,17.1%
7,O=C([C@@H](O)Cc1ccccc1)N1CCCn2cncc2C1,18.6%
8,Fc1ccc(Oc2nccnc2C2CCN(C3CCOCC3)CC2)cc1,38.7%
9,Cc1noc(C)c1CN(C)C(C)c1cccs1 (configuration not stated),46.4%
10,OC1(CN2CCCC2)COCCN(c2cc(C(F)(F)F)ccn2)C1 (configuration not stated),-16%
11,C[C@@H]1CN(Cc2cc(C(F)(F)F)ccc2F)CC[C@@]1(O)C1CC1,-45%
12,CC(=O)N1CCC2(C1)c1ccccc1S(=O)(=O)N2C (configuration not stated),50.4%
13,O=C(NCCCn1ccnc1)NCC(c1ccco1)N1CCCCC1 (configuration not stated),-67.3%
14,Cc1cc(C(=O)N2CCC3(CC2)C(=O)N(C)CCN3CC(C)C)c(C)o1,49.4%
15,Cn1cc(NS(=O)(=O)c2ccc(F)c(F)c2)ccc1=O,23.5%
16,Cc1c(C(C)NC2CSCCSC2)cnn1-c1ccc(F)cc1F (configuration not stated),43.7%
17,CO[C@@H]1CCN(Cc2ccoc2)[C@@H]2CN(Cc3ccco3)C[C@@H]21,45.2%
18,CS(=O)(=O)N1CC(=O)N(CCCc2ccccc2)CC(O)C1 (configuration not stated),42.7%
19,CN(C)CCN1C(=O)CCCC12CCCN(Cc1cccs1)C2 (configuration not stated),-3.58%
20,Cc1nc(C(C)Nc2nc3c(s2)c(C)nn3C)n[nH]1 (configuration not stated),52.1%
21,Cc1cc2c(=O)n3c(nc2s1)CCN(C(=O)c1ccn(C)n1)CC3,0.301%
22,O=c1[nH]nc(C2CC2)n1-c1cccc(Cl)c1,-21.7%

row,Structure (SMILES),INHIBITION
1,O=C1COc2c(cccc2C(=O)N2CCCC(n3cccn3)C2)N1 (configuration not stated),-4.94%
2,CCC(=O)N1CC[C@H]2[C@H](C[C@@H](Cn3cccn3)N2c2nccs2)C1,21.6%
3,c1cc2c(cc1CN1CCN(Cc3noc(C4CC4)n3)CC1)OCO2,-28%
4,Cc1nc(N2CCOCC2)nc2c1CCN(C(=O)N1CCCC1)CC2,39.5%
5,O=C(Cc1ccsc1)N1CCC[C@@H]1Cn1c(=O)oc2ccccc21,8.2%
6,CN(C)CCN(CC1CCCO1)C(=O)Cc1cn2ccccc2n1 (configuration not stated),28.7%
7,O=C1CCC2(CCNCC2)CN1Cc1nnc2ccccn12,42.1%
8,CC(CNC(=O)c1ccc(F)cc1Cl)N1CCCC1 (configuration not stated),35.6%
9,Cc1cc(CN(C)S(=O)(=O)N2CCCC2c2ccc(C)o2)no1 (configuration not stated),31.9%
10,COc1cc(CNc2nc3c(c(=O)[nH]2)CCNC3)cc(OC)c1OC,57.8%
11,COCC(=O)N1CCc2ccccc2C12CCNCC2,40.5%
12,CC(C)NC(=O)CCN1CCC(C(=O)c2cc(F)ccc2F)CC1,69.3%
13,Cc1cc(C)cc(CNC(c2ccccc2)c2nccn2C)c1 (configuration not stated),41.15%
14,Cc1cc(SCC(N)=O)nc(-c2cccc(F)c2)n1,3.58%
15,Cc1ccc(CN2CCc3c(nc4cc(C5CC5)nn4c3O)C2)s1,44.3%
16,Cc1ccc(C(=O)N2CC[C@H]3[C@H]2CCN3CC2CCOCC2)cc1F,67.2%
17,CNC(=O)COc1c(F)cc(Br)cc1C(C)=O,9.04%
18,CCN(C(=O)NCc1ccccc1OC(F)F)C(C)c1cccnc1 (configuration not stated),50.1%
19,Cc1noc(C)c1CN1CCc2ncc(CN(C)C)n2CC1,57.1%
20,CC(C)CS(=O)(=O)NC(=O)c1ccc2c(c1)ncn2C,-57.9%
21,CCN1CCC2(C=C(C(=O)NC3CC3)c3ccccc32)CC1,12.4%
22,CC1=NC2(CCN(CC(C)c3ccccc3)CC2)C(=O)N1 (configuration not stated),14%

row,Structure (SMILES),INHIBITION
1,CC(=O)N[C@@H]1CN(C(=O)c2cccc(C(F)(F)F)c2)C[C@H]1O,-4.1%
2,Nc1nc(C2CCN(C(=O)c3cnccn3)CC2)cs1,38.2%
3,CCn1nc(C)c2ncnc(NCCn3cccn3)c21,-15%
4,NC(=O)c1ccc(-n2ccnc2C2CC2)cc1N1CCCC1,36.3%
5,COC(=O)c1ccc(C2SCC(=O)Nc3ccsc32)cc1 (configuration not stated),78.1%
6,Cc1ccc(-c2cc(CNC(=O)N3CCSCC3)on2)cc1,-5.25%
7,O=C(O)COCC(=O)NC1CC2(CCCCC2)Oc2ccccc21 (configuration not stated),3.91%
8,CCn1nc(C)c(S(=O)(=O)N(C)c2ccc(Cl)cn2)c1C,0.643%
9,CC(=O)Nc1ccc(-n2cncn2)c(F)c1,-6.91%
10,COCC(C)(C#N)NC(=O)COc1ccccc1 (configuration not stated),66.7%
11,N#Cc1ccc(CCC(=O)N2CCCC(n3cncn3)C2)cc1 (configuration not stated),19.2%
12,CSCC(=O)N1CCC2(CC1)c1ccccc1CC2O (configuration not stated),65.1%
13,Cc1cc(CNC(=O)N2CCN(c3ccc(Cl)cn3)CC2)c(C)o1,54.3%
14,Fc1cc(CN2CCOC3(CCOCC3)C2)ccc1OC(F)F,86.7%
15,Cc1csc2nc3n(c(=O)c12)CCN(C(=O)c1ccncc1)CC3,56.9%
16,CC(C)OCCCN(CC(=O)N1CCNCC1)C(=O)c1cccc(Cl)c1,25.9%
17,CCNC(=O)CN(CC)C(=O)c1cc(-c2cccc(Cl)c2)no1,21.5%
18,O=C1C[C@H]2[C@@H](CCN2C(=O)Cc2cccs2)N1CC1CC1,-38.1%
19,CN(CC1CCOCC1)C1CCCN(c2ccccn2)C1 (configuration not stated),18.805%
20,O=C(NCC1CCS(=O)(=O)C1)N(Cc1ccco1)C1CC1 (configuration not stated),38.2%
21,CNC(=O)Cc1ccccc1NC(=O)C1CCCC1,42.6%
22,CS(=O)(=O)CCCSc1cccc(C#N)c1,-9.08%

row,Structure (SMILES),INHIBITION
1,O=c1[nH]c2nc(N3CCCC3)ncc2c(=O)n1-c1cccc(F)c1,2.69%
2,Cn1cc(Br)c(=O)c(NS(=O)(=O)c2ccccc2F)c1,-1.38%
3,CC(=O)N1CCN(c2cc(-n3cccc3)ncn2)CC1,-12.1%
4,Cc1c(C(C)NC(=O)Nc2ccc(F)cc2F)cnn1C (configuration not stated),44.3%
5,CSCC(CCO)NC(=O)c1cccc(C)c1Cl (configuration not stated),54.1%
6,O=S(=O)(c1ccccc1)N1CCC[C@]2(C[C@H](OCC3CC3)CO2)C1,19.4%
7,COCCSCC(=O)NC1(c2cccc(Br)c2)CC1,54.4%
8,COC(=O)C(C)Sc1nnnn1C1CCOCC1 (configuration not stated),23.6%
9,Cc1nn(C)c2nc(NC(C)c3n[nH]c(=O)[nH]3)sc12 (configuration not stated),28.5%
10,O=C1CC2(CCCC2)CN1CCOc1ccc(F)cc1,-144%
11,Cc1ccc2cc(C(=O)N3CCC(O)(C(F)(F)F)CC3)ccc2n1,51.7%
12,Cc1cc(S(=O)(=O)NC(C)(C)CN)c(F)cc1F,37.6%
13,NC(=O)C1CCN(CCc2ccc(NC(=O)C3CC3)cc2)CC1,45.05%
14,c1cnn(CC2CN(CC3CCCCC3)CCO2)c1 (configuration not stated),-71.2%
15,CC1CN(C)CCN1C(=O)NCCCn1ccnc1 (configuration not stated),60.1%
16,CC(C)NC(=O)C1CN(C(=O)c2ccccc2)CC12CCOCC2 (configuration not stated),29.9%
17,O=S1(=O)c2ccccc2C2(CCN(Cc3ccccc3)C2)N1CC1CC1 (configuration not stated),81.3%
18,CCCc1nnsc1C(=O)NCC(O)c1cccs1 (configuration not stated),19.9%
19,COCCOCC1(CNCc2ccc(OC)cc2)C[C@@H](O)[C@@H](O)C1 (some centres not stated),-1.12%
20,C1CC(CN2CCO[C@H]3[C@H](OCC4CC4)CC[C@@H]32)CCO1,40.9%
21,CS(=O)(=O)Nc1ccc(CNC(=O)CN2CCc3ccccc32)cc1,16.6%
22,Cc1noc(C)c1CCC(=O)Nc1ccn(C)n1,71.2%

row,Structure (SMILES),INHIBITION
1,Cc1c(CN2CCCC(n3c(=O)oc4ccccc43)C2)cnn1C (configuration not stated),35.75%
2,Cn1cnc(S(=O)(=O)N2C[C@H]3CN(Cc4cccnc4)C[C@H]3C2)c1,49.1%
3,NC(=O)N1CC[C@H](O)[C@@H]1Cc1ccccc1,46.9%
4,O=C(NCC1CCCO1)N1CCN(Cc2ccc3c(c2)CCO3)CC1 (configuration not stated),-21.5%
5,Cc1nnc(SCCC(=O)N(C)Cc2ccc(F)cc2F)[nH]1,1.96%
6,CN(C)Cc1cc(=O)n2c(n1)CN(C(=O)c1ccc[nH]1)CCC2,32.1%
7,Cc1ccc(S(=O)(=O)N2CC[C@@H]3C[C@H](NC(=O)c4[nH]ncc4Br)[C@@H]32)cc1,35.9%
8,CC(C)Cc1cn(C2CCN(C(C)CC3CC3)CC2)nn1 (configuration not stated),-129%
9,Cc1ccc(CN2CC[C@H]3[C@H](CO[C@H]3CN(C)C)C2)o1,13.1%
10,COc1c(CNCc2cccc(Cn3ccnc3C)c2)c(C)nn1C,43.3%
11,Cc1ccc(N2CC[C@H]3CO[C@H](CN(C)Cc4ccco4)[C@H]3C2)nn1,53.4%
12,CN(C)C[C@@H]1OC[C@H]2CN(Cc3ccoc3)CC[C@H]21,-87.7%
13,CNS(=O)(=O)c1cccc(CNc2nccc(C(F)(F)F)n2)c1,71.3%
14,Cc1cccc(=O)n1CCCNc1ncnc2c1CCNCC2,-1.98%
15,COCCN(C)c1ccc(NCc2ccsc2)nc1,80.8%
16,CC(C)(C)C(=O)Nc1cnn(-c2ccccc2S(C)(=O)=O)c1,-0.125%
17,c1cc2c(cc1CN1CCC(Cc3noc(C4CC4)n3)CC1)OCCO2,-5.26%
18,CCC(=O)N1CCc2nc(N3CCOCC3)nc(N(C)C)c2CC1,45.2%
19,COC(=O)CN1CCCn2nc(CCC(=O)N3CCCC3)cc2C1,32.4%
